Data published in PubChem BioAssay.
Inconclusive results are not listed. The source made the active and inactive calls.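 Rule for the calls, unless noted: active = normalized viability below 100% at a tested concentration; inactive = the rest.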

Assays:
[1] = P. berghei load reduction in hepatocytes – cell-based, HepG2, luciferase luminescence, HepG2 viability, primary screen (AID 624349; in the data active = parasite load remaining mostly below about 12%, no sharp cut-off; inactive = mostly above about 10%;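 note: 100% = mean of DMSO negative control wells on the same plate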); details: P. berghei liver stage in HepG2, luciferase luminescence, concentration not given here; parasite load remaining: stronger effect = lower value; viability: measured here: HepG2 viability without parasites
[2] = viability loss in pontine glioma line – cell-based, SU-DIPG-XVII, MIPE5.0, CellTiter-Glo, qHTS, dose response (AID 1347060; cut-off not given, nearly all actives have AC50 up to about 26 µM;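 for AC50: cells exposed to compound for 48 hours before viability readout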); details: CellTiter-Glo ATP luminescence
[3] = viability loss in pontine glioma line – cell-based, SU-DIPG-IV, MIPE4.0, CellTiter-Glo, qHTS, dose response (AID 1347063; cut-off not given, nearly all actives have AC50 up to about 30 µM;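 note: compound exposure lasted 48 hours before the viability readout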); details: CellTiter-Glo ATP luminescence
[4] = viability loss in pontine glioma line – cell-based, SU-DIPG-XIII, MIPE5.0, CellTiter-Glo, qHTS, dose response (AID 1347064; cut-off not given, nearly all actives have AC50 up to about 23 µM;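 for AC50: cells exposed to compound for 48 hours before the viability read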); details: CellTiter-Glo ATP luminescence
[5] = viability loss in pontine glioma line – cell-based, SU-DIPG-XXV, MIPE5.0, CellTiter-Glo, qHTS, dose response (AID 1347065; cut-off not given, nearly all actives have AC50 up to about 26 µM;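 note: cells exposed to compound for 48 hours before ATP readout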); details: CellTiter-Glo ATP luminescence
[6] = JHH-DIPG-1 glioma cell viability, MIPE5.0 library, CellTiter-Glo luminescence, qHTS (AID 1347067; cut-off not given, nearly all actives have AC50 up to about 26 µM;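 note: cells exposed to compound for 48 hours before readout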); details: JHH-DIPG-1 glioma viability, CellTiter-Glo ATP luminescence
[7] = growth inhibition of DIPG cells – cell-based, MIPE5.0 library, qHTS (AID 1347068; cut-off not given, nearly all actives have IC50 up to about 30 µM;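 for IC50: cells exposed to compound for 48 hours before viability readout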); details: SU-DIPG-XXV viability
[8] = viability loss with induced miR-34 in A549 – imaging, A549 dox-inducible miR-34, nuclei and caspase counts, primary screen (AID 1347080;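 active = compounds whose cell count with miR-34 switched on is under 0.7 times the count with it off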); details: A549 miR-34 inducible, Hoechst nuclei count, 48 h
[9] = compounds altering HSF1 focus formation in cells – imaging, Selleck Cancer Library (AID 1347162; in the data active = plate-normalised HSF1 focus index below about 0.46); details: human cells, HSF1 nuclear foci imaging, at 10 µM; SSMD: measured here: HSF1 foci SSMD mean; cell count: measured here: cell number; plate-normalised HSF1 focus index: stronger effect = lower value
[10] = MELAS cybrid and Rieske KO viability enhancers – cell-based, MELAS cybrids, Rieske KO mouse fibroblasts, CellTiter-Glo, primary screen (AID 1508586;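 active = mean z-score across replicates of 1.96 or higher in either the MELAS or the Rieske mutant cell line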;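 note: z relative to plate mean and SD of compound and empty wells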); details: low glucose
[11] = drug combination growth inhibition, ovarian cancer – cell-based, oncology-focused library, rucaparib conditional, profiling panel (AID 1508598); details: patient-derived ovarian cancer cells, CellTiter-Glo viability, 144 h, stronger effect = lower value
[12] = growth inhibition of DIPG cells – cell-based, MIPE4.0 library, CellTiter-Glo luminescence, qHTS (AID 1347066; cut-off not given, nearly all actives have AC50 up to about 30 µM;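 note: cells exposed to compound for 48 hours before readout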); details: SU-DIPG-VI viability, CellTiter-Glo ATP luminescence
[13] = at 0.000305 µM, OCI-C5x cells, with rucaparib 10 µM, 100% = cells with rucaparib alone
[14] = at 0.000305 µM, OCI-C5x cells, without rucaparib
[15] = at 0.000305 µM, OCI-P5x cells, with rucaparib 20 µM, 100% = cells with rucaparib alone
[16] = at 0.000305 µM, OCI-P5x cells, without rucaparib
[17] = at 0.00122 µM, OCI-C5x cells, with rucaparib 10 µM, 100% = cells with rucaparib alone
[18] = at 0.00122 µM, OCI-C5x cells, without rucaparib
[19] = at 0.00122 µM, OCI-P5x cells, with rucaparib 20 µM, 100% = cells with rucaparib alone
[20] = at 0.00122 µM, OCI-P5x cells, without rucaparib
[21] = at 0.00488 µM, OCI-C5x cells, with rucaparib 10 µM, 100% = cells with rucaparib alone
[22] = at 0.00488 µM, OCI-C5x cells, without rucaparib
[23] = at 0.00488 µM, OCI-P5x cells, with rucaparib 20 µM, 100% = cells with rucaparib alone
[24] = at 0.00488 µM, OCI-P5x cells, without rucaparib
[25] = at 0.0195 µM, OCI-C5x cells, with rucaparib 10 µM, 100% = cells with rucaparib alone
[26] = at 0.0195 µM, OCI-C5x cells, without rucaparib
[27] = at 0.0195 µM, OCI-P5x cells, with rucaparib 20 µM, 100% = cells with rucaparib alone
[28] = at 0.0195 µM, OCI-P5x cells, without rucaparib
[29] = at 0.0781 µM, OCI-C5x cells, with rucaparib 10 µM, 100% = cells with rucaparib alone
[30] = at 0.0781 µM, OCI-C5x cells, without rucaparib
[31] = at 0.0781 µM, OCI-P5x cells, with rucaparib 20 µM, 100% = cells with rucaparib alone
[32] = at 0.0781 µM, OCI-P5x cells, without rucaparib
[33] = at 0.313 µM, OCI-C5x cells, with rucaparib 10 µM, 100% = cells with rucaparib alone

COc1cc2nccc(Oc3ccc(NC(=O)Nc4cc(C)on4)c(Cl)c3)c2cc1OC
inactive: parasite load remaining [1] 25.6% | fold change ([8]; stronger effect = lower value, cell number ratio, induced over uninduced) 1.35 | plate-normalised HSF1 focus index [9] 1.19 | z-score ([10]; MELAS cybrid survival, CellTiter-Glo 48 h, stronger effect = higher value) -0.36 | viability [11, 13] 115% | viability [11, 14] 105% | viability [11, 15] 104% | viability [11, 17] 109% | viability [11, 19] 101% | viability [11, 21] 107% | viability [11, 22] 106% | viability [11, 25] 113% | viability [11, 29] 113% | viability [11, 33] 133% | viability ([11]; at 0.313 µM, OCI-C5x cells, without rucaparib) 109% | viability ([11]; at 1.25 µM, OCI-C5x cells, with rucaparib 10 µM, 100% = cells with rucaparib alone) 138% | viability ([11]; at 5 µM, OCI-C5x cells, with rucaparib 10 µM, 100% = cells with rucaparib alone) 150% | viability ([11]; at 5 µM, OCI-C5x cells, without rucaparib) 104%
70.1%: viability [1]
0.722: fold change ([8]; measured here: relative caspase fold change +Dox/-Dox)
active: AC50 [2] 8.33 µM | AC50 [3] 18.7 µM | AC50 [4] 9.34 µM | AC50 [5] 5.9 µM | AC50 [6] 14.8 µM | IC50 [7] 9.34 µM | viability [11, 16] 96.5% | viability [11, 18] 100% | viability [11, 20] 94.7% | viability [11, 23] 92.6% | viability [11, 24] 93.9% | viability [11, 26] 96.2% | viability [11, 27] 98.1% | viability [11, 28] 86.6% | viability [11, 30] 88.6% | viability [11, 31] 92.2% | viability [11, 32] 87.4% | viability ([11]; at 0.313 µM, OCI-P5x cells, with rucaparib 20 µM, 100% = cells with rucaparib alone) 88.2% | viability ([11]; at 0.313 µM, OCI-P5x cells, without rucaparib) 91.5% | viability ([11]; at 1.25 µM, OCI-C5x cells, without rucaparib) 93.1% | viability ([11]; at 1.25 µM, OCI-P5x cells, with rucaparib 20 µM, 100% = cells with rucaparib alone) 81.9% | viability ([11]; at 1.25 µM, OCI-P5x cells, without rucaparib) 86.1% | viability ([11]; at 5 µM, OCI-P5x cells, with rucaparib 20 µM, 100% = cells with rucaparib alone) 70.8% | viability ([11]; at 5 µM, OCI-P5x cells, without rucaparib) 82.8%
0.933: z-score ([10]; Rieske KO mouse fibroblast survival, CellTiter-Glo 72 h)
2010: cell count ([8]; measured here: total cells without miR-34 induction)
7170: cell count [9]
2720: cell count ([8]; measured here: total cells with miR-34 induction, stronger effect = lower value)
3.28: SSMD [9]

COc1cc(F)c(C(C)C)cc1-c1ccc(C(F)(F)F)cc1CN1C(=O)O[C@H](c2cc(C(F)(F)F)cc(C(F)(F)F)c2)[C@@H]1C
inactive: outcome [2] | outcome [3] | outcome [4] | outcome [5] | outcome [12] | outcome [6] | outcome [7]

CC(C)CNc1ccnc(NCc2csc(-c3ccccc3)n2)n1
active: AC50 [2] 16.6 µM | AC50 [3] 16.6 µM | AC50 [4] 14.8 µM | AC50 [5] 16.6 µM | AC50 [12] 20.9 µM | AC50 [6] 20.9 µM

COc1ccc(-c2ccc3c(N4CCOCC4)nc(N4C[C@@H](C)O[C@@H](C)C4)nc3n2)cc1CO
6570: cell count [9]
active: AC50 [2] 3.72 µM | AC50 [3] 0.332 µM | AC50 [4] 4.17 µM | AC50 [5] 1.05 µM | AC50 [6] 1.05 µM
inactive: outcome [12] | plate-normalised HSF1 focus index [9] 0.909 | viability [11, 13] 118% | viability [11, 14] 122% | viability [11, 15] 105% | viability [11, 16] 112% | viability [11, 17] 113% | viability [11, 18] 119% | viability [11, 19] 109% | viability [11, 20] 108% | viability [11, 21] 112% | viability [11, 22] 120% | viability [11, 23] 104% | viability [11, 24] 107% | viability [11, 25] 120% | viability [11, 26] 117% | viability [11, 27] 103% | viability [11, 28] 104% | viability [11, 29] 122% | viability [11, 30] 125% | viability [11, 31] 100% | viability [11, 32] 109% | viability [11, 33] 121%
-1.75: SSMD [9]
